From PubChem BioAssay AID588689 (Southern Research Specialized Biocontainment Screening …, 2011)
Hit rate of the full screen: of about 340,000 compounds, about 1,000 (0.29%) were called active. Cut-off read from the data, not from the text of the source: inconclusive = inhibition above about 29% without an active follow-up result; inactive = below that. These entries were drawn from the full list. Results with a measured potency or affinity are listed apart.

Target: Genome polyprotein (Dengue virus type 2 (strain 16681-PDK53)) (UniProt P29991)
Sequence (P29991 whole entry, looked up): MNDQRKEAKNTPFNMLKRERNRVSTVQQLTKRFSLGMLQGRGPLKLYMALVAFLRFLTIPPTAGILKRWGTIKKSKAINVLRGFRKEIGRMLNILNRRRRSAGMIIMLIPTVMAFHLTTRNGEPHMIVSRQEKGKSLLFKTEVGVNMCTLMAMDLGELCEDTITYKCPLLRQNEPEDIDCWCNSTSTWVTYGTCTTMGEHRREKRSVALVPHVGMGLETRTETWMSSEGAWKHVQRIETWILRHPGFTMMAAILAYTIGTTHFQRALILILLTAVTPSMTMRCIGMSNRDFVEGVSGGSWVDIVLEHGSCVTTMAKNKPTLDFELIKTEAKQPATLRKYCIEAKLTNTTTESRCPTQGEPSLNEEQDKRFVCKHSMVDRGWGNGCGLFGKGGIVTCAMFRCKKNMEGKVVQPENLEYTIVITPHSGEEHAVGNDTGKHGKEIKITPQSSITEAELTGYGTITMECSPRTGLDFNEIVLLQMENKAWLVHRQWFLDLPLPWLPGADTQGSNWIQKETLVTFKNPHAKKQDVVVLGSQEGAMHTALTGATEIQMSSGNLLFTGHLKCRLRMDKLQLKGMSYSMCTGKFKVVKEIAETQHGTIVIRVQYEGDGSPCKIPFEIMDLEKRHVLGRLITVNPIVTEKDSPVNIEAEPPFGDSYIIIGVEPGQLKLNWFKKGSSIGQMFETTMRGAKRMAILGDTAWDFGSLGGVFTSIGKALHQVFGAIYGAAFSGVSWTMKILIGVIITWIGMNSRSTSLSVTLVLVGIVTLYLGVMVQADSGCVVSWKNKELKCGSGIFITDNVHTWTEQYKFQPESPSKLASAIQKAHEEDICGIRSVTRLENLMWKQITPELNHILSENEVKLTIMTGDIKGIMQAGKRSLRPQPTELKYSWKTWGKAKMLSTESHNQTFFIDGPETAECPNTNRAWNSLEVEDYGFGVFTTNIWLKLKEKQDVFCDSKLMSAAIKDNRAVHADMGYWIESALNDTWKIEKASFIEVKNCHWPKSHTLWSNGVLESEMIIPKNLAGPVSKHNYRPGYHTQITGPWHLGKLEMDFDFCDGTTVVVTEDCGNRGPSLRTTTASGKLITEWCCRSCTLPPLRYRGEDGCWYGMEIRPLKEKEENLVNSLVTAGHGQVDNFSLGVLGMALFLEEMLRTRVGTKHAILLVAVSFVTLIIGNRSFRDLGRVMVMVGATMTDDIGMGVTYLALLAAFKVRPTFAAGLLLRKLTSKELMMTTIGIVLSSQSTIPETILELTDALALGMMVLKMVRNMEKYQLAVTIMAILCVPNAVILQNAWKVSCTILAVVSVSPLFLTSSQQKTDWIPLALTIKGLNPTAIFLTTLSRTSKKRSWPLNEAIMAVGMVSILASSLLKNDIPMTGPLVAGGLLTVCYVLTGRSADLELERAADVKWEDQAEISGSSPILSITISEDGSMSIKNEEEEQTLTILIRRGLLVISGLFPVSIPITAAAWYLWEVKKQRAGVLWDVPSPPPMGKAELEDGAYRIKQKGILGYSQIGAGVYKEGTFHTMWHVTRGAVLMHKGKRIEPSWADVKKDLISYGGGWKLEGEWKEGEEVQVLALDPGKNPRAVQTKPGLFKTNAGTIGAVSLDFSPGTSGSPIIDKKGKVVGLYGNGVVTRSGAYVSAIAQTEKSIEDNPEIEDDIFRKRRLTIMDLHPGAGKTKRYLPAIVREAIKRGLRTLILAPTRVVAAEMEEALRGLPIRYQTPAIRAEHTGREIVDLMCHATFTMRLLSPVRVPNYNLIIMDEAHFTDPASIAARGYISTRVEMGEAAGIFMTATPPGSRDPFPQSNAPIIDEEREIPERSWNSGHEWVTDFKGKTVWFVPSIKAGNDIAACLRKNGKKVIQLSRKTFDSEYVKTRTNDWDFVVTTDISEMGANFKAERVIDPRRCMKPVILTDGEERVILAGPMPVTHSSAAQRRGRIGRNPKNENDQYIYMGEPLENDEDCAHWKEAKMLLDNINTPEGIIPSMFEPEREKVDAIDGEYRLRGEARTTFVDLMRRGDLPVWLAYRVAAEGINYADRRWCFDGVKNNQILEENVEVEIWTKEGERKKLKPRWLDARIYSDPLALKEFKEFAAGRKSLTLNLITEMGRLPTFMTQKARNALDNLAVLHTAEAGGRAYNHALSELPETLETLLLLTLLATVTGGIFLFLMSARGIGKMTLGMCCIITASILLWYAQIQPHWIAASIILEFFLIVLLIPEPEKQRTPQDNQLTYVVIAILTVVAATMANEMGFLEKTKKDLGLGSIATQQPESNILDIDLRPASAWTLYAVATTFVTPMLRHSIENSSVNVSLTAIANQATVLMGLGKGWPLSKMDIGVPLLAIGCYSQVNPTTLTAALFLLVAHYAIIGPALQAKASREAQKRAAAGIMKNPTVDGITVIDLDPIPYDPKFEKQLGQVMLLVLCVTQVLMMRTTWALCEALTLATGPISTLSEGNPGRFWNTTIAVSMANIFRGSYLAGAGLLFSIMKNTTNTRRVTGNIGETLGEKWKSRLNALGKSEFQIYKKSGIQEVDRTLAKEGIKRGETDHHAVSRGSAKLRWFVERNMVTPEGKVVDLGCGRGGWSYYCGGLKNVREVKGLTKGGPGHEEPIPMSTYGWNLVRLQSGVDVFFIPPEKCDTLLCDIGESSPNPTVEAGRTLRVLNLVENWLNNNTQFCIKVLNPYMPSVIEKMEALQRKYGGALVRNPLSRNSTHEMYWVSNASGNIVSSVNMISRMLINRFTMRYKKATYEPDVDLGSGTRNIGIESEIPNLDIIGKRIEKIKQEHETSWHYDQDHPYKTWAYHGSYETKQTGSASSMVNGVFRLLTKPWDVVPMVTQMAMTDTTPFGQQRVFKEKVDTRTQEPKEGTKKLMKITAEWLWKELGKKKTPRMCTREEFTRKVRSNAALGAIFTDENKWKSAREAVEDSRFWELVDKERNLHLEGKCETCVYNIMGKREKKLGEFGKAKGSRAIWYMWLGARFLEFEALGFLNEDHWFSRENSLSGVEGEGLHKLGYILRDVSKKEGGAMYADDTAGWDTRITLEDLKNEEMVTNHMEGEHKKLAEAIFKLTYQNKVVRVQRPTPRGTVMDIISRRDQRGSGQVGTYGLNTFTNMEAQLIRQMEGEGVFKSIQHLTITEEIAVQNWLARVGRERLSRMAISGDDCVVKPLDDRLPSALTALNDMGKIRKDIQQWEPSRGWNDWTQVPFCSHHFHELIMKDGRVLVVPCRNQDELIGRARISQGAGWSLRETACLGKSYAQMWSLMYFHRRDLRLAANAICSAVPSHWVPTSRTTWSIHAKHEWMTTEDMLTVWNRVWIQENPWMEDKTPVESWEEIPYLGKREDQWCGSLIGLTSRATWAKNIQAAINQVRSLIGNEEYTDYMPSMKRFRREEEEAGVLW
Test: flavivirus cap methylation enzyme inhibition – biochemical, confirmation dose response, primary screen (AID 588689)
Conditions: Dengue-2 NS5 methyltransferase capping enzyme assay, at 25 µM, stronger effect = higher value
[1] = measured here: pilot screen replicate inhibition

| SMILES | inhibition | inhibition [1] [%] |
| --- | --- | --- |
| O=C(CCC1CCCC1)NCCS(=O)(=O)N1CCN(c2ccccc2)CC1 | -5.17% (inactive) | – |
| Cc1c(C(=O)OCC(=O)N2CC(=O)Nc3ccccc32)oc2ccc(Br)cc12 | -0.83% (inactive) | – |
| Cc1cccc(NC(=O)C(=O)NCC2CCCN2S(=O)(=O)c2cccs2)c1 (stereo not drawn) | 6.86% (inactive) | – |
| Cc1onc(-c2ccccc2)c1C(=O)OCC(=O)c1ccc[nH]1 | -1.1% (inactive) | – |
| COC(=O)NC1CSCC1OC(=O)CN1C(=O)c2ccccc2C1=O (stereo not drawn) | 1.83% (inactive) | – |
| NS(=O)(=O)c1ccc(NC(=O)COc2ccc(S(=O)(=O)N3CCCC3)cc2)cc1 | -0.81% (inactive) | – |
| O=C1N/C(=C/c2ccc(Br)s2)C(=O)N1c1ccccc1 | -5.43% (inactive) | – |
| O=C1NC(=O)N(c2ccccc2)C1=O | 0% (inactive) | – |
| Cc1ccc(-n2nnnc2CS(=O)(=O)c2ccccc2)c(C)c1 | -5.86% (inactive) | – |
| C=CCc1ccccc1OCC(=O)OCCNC(=O)c1cccnc1 | 3.9% (inactive) | – |
| Cc1ccc(NCc2ccccc2)cc1 | -5.19% (inactive) | – |
| CSc1ccc(CNc2ccc(C)cc2)cc1 | 2.76% (inactive) | – |
| COc1ccc(OC)c(N=c2oc3c(OC)cccc3cc2C(=O)NCc2ccco2)c1 | -9.6% (inactive) | -5.77 |
| COc1ccccc1N=c1oc2c(OC)cccc2cc1C(=O)NCc1ccco1 | 12.3% (inactive) | 6.37 |
| O=c1oc2ccccc2c(O)c1C=Nc1cccnc1 | -5.19% (inactive) | – |
| CC(=O)Nc1ccc(Nc2cc(N3CCOCC3)c3nonc3c2[N+](=O)[O-])cc1 | -6.25% (inactive) | – |
| COc1cccc(Nc2cc(N3CCOCC3)c3nonc3c2[N+](=O)[O-])c1 | 2.01% (inactive) | – |
| CN(C)c1cc(Nc2ccc(O)cc2)c([N+](=O)[O-])c2nonc12 | -10.7% (inactive) | – |
| CC(=O)Nc1ccc(Nc2cc(N(C)C)c3nonc3c2[N+](=O)[O-])cc1 | -5.29% (inactive) | – |
| O=[N+]([O-])c1c(Nc2ccc(O)cc2)cc(N2CCOCC2)c2nonc12 | 9.17% (inactive) | – |
| O=[N+]([O-])c1ccc(Nc2ccccn2)c([N+](=O)[O-])c1 | -9.54% (inactive) | – |
| CN(C)c1cc(Nc2cccc(O)c2)c([N+](=O)[O-])c2nonc12 | 6.85% (inactive) | – |
| Nc1cc(Nc2ccccc2)c2nonc2c1[N+](=O)[O-] | -1.31% (inactive) | – |
| Cc1ccc(-c2cc(C(=O)N3CCOCC3)c3cc(C)ccc3n2)cc1 | -1.58% (inactive) | – |
| O=C1CS/C(=C\S(=O)(=O)c2ccc(Cl)cc2)N1 | -10.6% (inactive) | – |
| CCC(=O)N1c2ccccc2-c2nnc(SC)nc2OC1c1ccc(N(C)C)cc1 (stereo not drawn) | -7.25% (inactive) | – |
